The text below walks through data of PubChem BioAssay (NCATS).

Inconclusive results are not listed. Active and inactive are the calls of the source. Calls come from the whole dose curve; as a rule, active = well fitted curve in the direction sought with a large enough effect; inconclusive = small, poorly fitted or top-dose-only effect, or another doubt; inactive = no such curve, though single readings can be large or run the other way.
% is set by controls: 0 for no effect and ±100 for the full control effect; potency is the fitted concentration of half-maximal effect.

This assay can be described thus: qHTS Assay for Identifying Gametocytocidal Compounds (AID 743244).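 For max response: actives lower the fluorescent signal which means gametocytes are killed.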 The conditions noted are these: P. falciparum 3D7 stage III-V gametocytes, alamarBlue, 72 h; max response: active compounds read low. From the text:
Malaria cases and deaths have dropped 50% in 29 countries since 2000 due to the combined effects of long-lasting insecticidal bednets, indoor residual spraying, and artemisinin-based combination therapies (ACTs). This success has raised hopes for malaria eradication and consequently stimulated interest in developing new reagents that block gametocyte transmission such as novel and safe gametocytocidal drugs. However, previous drug development efforts have focused primarily on the asexual parasites that cause symptoms, but not malaria transmission. Consequently, patients can remain infectious for weeks after the clearance of asexual parasites and clinical symptoms. To be transmitted from person to person via a mosquito, the parasites must switch from asexual to sexual development and produce male and female gametocytes. Malaria gametocytes consist of five stages (I, II, III, IV and V). The late stage gametocytes (III, IV and V) are difficult to be cultured in vitro and the long lifespan of mature gametocytes allows them being transmitted from host to mosquitoes unless they are completely eliminated by gametocytocidal agents. To identify gametocytocidal compounds which are capable of killing late stage P. falciparum gametocytes, a high throughput gametocyte viability assay was employed. This assay uses oxidoreduction indicator, alamarBlue, as a general measure of metabolic activity of gametocytes. Within live cells, the nonfluorescent resazurin is reduced to resorufin, a bright red fluorescence dye. Fluorescence decreases upon treatment of gametocytocidal compounds. P. falciparum gametocyte (3D7 strain) was used in this study.
The 1536-well gametocycidal viability assay was based on the previous method of Tanaka et al. Stage III-V gametocytes were tested against three compound libraries, including 4265 compounds from NCGC pharmaceutical collection, 400 from Malaria Box library, and 550 from an internal collection of kinase inhibitors. Briefly, 2.5 ul/well incomplete medium was dispensed into each well of 1,536-well plates using the Multidrop Combi followed by 23 nl compound transferring using the NX-TR Pintool (WAKO Scientific Solutions, San Diego, CA). Then, 2.5 ul/well of gametocytes was dispensed with a seeding density of 20,000 cells/well using the Multidrop Combi. The assay plates were incubated for 72 h at 37C with 5% CO2. After addition of 5 ul/well of 2X AlamarBlue dye (Life Technologies, cat. no. DAL1100), the plates were incubated for 24 h at 37C with 5% CO2 and then were read in a fluorescence detection mode (Ex = 525 nm, Em = 598 nm) on a ViewLux plate reader (PerkinElmer).
Background: Quantitative high-throughput screening tests each substance at several concentrations.
In the case of `N#Cc1c(O)c2c(-c3ccc(-c4ccccc4O)cc3)csc2[nH]c1=O`, the max response was 42.7% (inactive).
Turning to `CC(C)C[C@H](NC(=O)CNC(=O)c1cc(Cl)ccc1Cl)B(O)O`, the Potency was 18.7 µM (active).
Consider `COc1cc(C(C)C)c2c(c1)S(=O)(=O)N(COc1cc(=O)n3cccc(OCCN4CCCCC4)c3n1)C2=O`, for which the max response was -3.11% (inactive).
For `Nc1ccccc1NC(=O)c1ccc(CNc2nccc(-c3cccnc3)n2)cc1`, the Potency is 11.8 µM (active).
In the case of `Cc1[nH]c2ccccc2c1CCNCc1ccc(C=CC(=O)NO)cc1`, the Potency is 1.18 µM (active).
`O=C(O)c1ccc2c(c1)nc(Nc1cccc(Cl)c1)c1ccncc12`: the max response was 35.3% (inactive).
The same measure, in the same setting: the figure for `CC(=O)SC[C@@H](C)C(=O)N1CCC[C@H]1C(=O)N[C@@H](Cc1ccccc1)C(=O)O` is 7.13% (inactive).
`COc1cc(=C2C=c3ccccc3=N2)[nH]c1=Cc1[nH]c(C)cc1C`: the Potency is 7.43 µM (active).
For the compound `O=C(NCCS(=O)(=O)c1ccc(C(F)(F)F)cn1)c1ccc(Cl)cc1`, the max response is 12.1% (inactive).
The same measure, in the same setting: the figure for `O=C(O)CO.[NH2-].[NH2-].[Pt+2]` is -5.78% (inactive).
Same read-out and setting: the result for `COc1cc2c(Nc3ccc(NC(=O)c4ccccc4)cc3)ncnc2cc1OCCCN1CCOCC1` reads -17.9% (inactive).
In the case of `CNc1nccc(-c2cccnc2Oc2cc(C(=O)Nc3cccc(C(F)(F)F)c3)ccc2C)n1`, the max response was 8.44% (inactive).
As to `CC(C)(C)c1cc(C(C)(C)C)c(NC(=O)c2c[nH]c3ccccc3c2=O)cc1O`, the max response was 7.52% (inactive).
In the case of `CC(=O)Nc1sc2c(c1-c1nc3ccccc3s1)CNC2`, the max response is 20.9% (inactive).
Consider `Cn1cc(-c2[nH]c3cc(NC(=O)[C@H](N)C4CCCCC4)cc4c3c2C=NNC4=O)cn1`, for which the Potency was 23.5 µM (active).
On the same count and under the same terms, the result for `CC(=O)c1c(C)c2cnc(Nc3ccc(N4CCNCC4)cn3)nc2n(C2CCCC2)c1=O` reads 7.43 µM (active).
In the case of `Nc1nc(-c2nn(Cc3ccccc3F)c3ncccc23)nc(N)c1N1CCOCC1`, the max response is -6.3% (inactive).
Consider `CCCCc1nc2cc(C=CC(=O)NO)ccc2n1CCN(CC)CC`, for which the Potency was 3.72 µM (active).
For `COc1ccc(C=Cc2cc(OC)c(OC)c(OC)c2)cc1O`, the max response is 18.2% (inactive).
On to `CC(NCc1ccc2c(c1)nc(NC(=O)c1ccc(-c3cn[nH]c3)s1)n2CC(C)(C)O)C(C)(C)C` (stereo not given), for which the Potency is 9.35 µM (active).
Turning to `CC(=O)OCCN1C(=O)c2c(C)nc3ccc(S(=O)(=O)N4CCOCC4)cc3c2C1=O`, the max response is 15.6% (inactive).
On to `C=CCn1c(=O)c2cnc(Nc3ccc(N4CCN(C)CC4)cc3)nc2n1-c1cccc(C(C)(C)O)n1`, for which the Potency is 3.32 µM (active).
As to `COc1ccc2c(c1)CC[C@@H](CN(C)CC(=O)O)[C@H]2c1ccccc1`, the max response is 4.46% (inactive).
Same read-out and setting: the figure for `CN1c2cc(O)c(N=NC(N)=O)cc2CC1S(=O)(=O)O` (stereo not given) is 13% (inactive).
On the same count and under the same terms, the figure for `O=C(O)c1ccc2cc(-c3ccc(O)c(C45CC6CC(CC(C6)C4)C5)c3)ccc2c1` is 9.89% (inactive).
For `CN(C)CCCN=c1c2ccccc2n(C)c2[nH]c(=O)n(C)c(=O)c12`, the Potency was 14.8 µM (active).
On to `COc1cc2ncnc(Nc3ccc(F)c(Cl)c3)c2cc1NC(=O)C=CCN1CCCCC1`, for which the Potency was 11.8 µM (active).
Still for that read-out and setting: the result for `Cc1cc(Nc2cc(N3CCN(C)CC3)nc(C=Cc3ccccc3)n2)n[nH]1` reads 8.33 µM (active).
Consider `CCC(=C(c1ccccc1)c1ccc(OCCN(C)C)cc1)c1ccccc1`, for which the max response is -26.2% (inactive).
On the same count and under the same terms, the figure for `CN[C@H]1CCc2cc(OC)c(OC)c(OC)c2-c2ccc(OC)c(=O)cc21` is -7.45% (inactive).
`O=c1[nH]nc(Sc2ncc([N+](=O)[O-])s2)n1-c1ccc2c(c1)OCCO2`: the Potency is 7.43 µM (active).
As for `Cc1cnc(Nc2ccc(F)cc2Cl)nc1-c1c[nH]c(C(=O)N[C@H](CO)c2cccc(Cl)c2)c1`, the max response was -28.2% (inactive).
With `COc1cc2c(Oc3ccc(NC(=O)C4(C(=O)Nc5ccc(F)cc5)CC4)cc3F)ccnc2cc1OCCCN1CCOCC1`, the Potency is 18.7 µM (active).
On to `CC1(C)OC2=C(C(=O)c3ccccc3C2=O)[C@H](NCc2ccccc2)[C@H]1O`, for which the Potency is 0.743 µM (active).
On the same count and under the same terms, the result for `CC(C)CC(=O)Nc1n[nH]c2c1CN(C(=O)C1CCN(C)CC1)C2(C)C` reads 18.7 µM (active).
Same read-out and setting: the result for `CC1=C(CO)C(=O)O[C@@H]([C@@H](C)[C@H]2CC[C@H]3[C@@H]4C[C@H]5O[C@]56[C@@H](O)C=CC(=O)[C@]6(C)[C@@H]4CC[C@]23C)C1` reads 0.372 µM (active).
`COc1cc(C(=O)NS(=O)(=O)c2ccccc2C)ccc1Cc1cn(C)c2ccc(NC(=O)OC3CCCC3)cc12`: the max response was 2.7% (inactive).
Same read-out and setting: the figure for `CC(C)=CCCC(C)=CCCC(C)=CCSc1ccccc1C(=O)O` is 2.41% (inactive); for `O=C(C=Cc1cccnc1)NCCCCC1CCN(C(=O)c2ccccc2)CC1` it is 33.6% (inactive).
Turning to `CC[C@@H]1C(=O)N(C)c2cnc(Nc3ccc(C(=O)NC4CCN(C)CC4)cc3OC)nc2N1C1CCCC1`, the Potency was 2.35 µM (active).
